Measurements reported in PubChem BioAssay (EPA / NIEHS).
Inconclusive results are not listed. Calls of active or inactive are those of the source. How the source made its calls, unless noted: active means hit-call score of the fitted dose curve at least 0.9, where 1 is the maximum; inconclusive means response in the unintended direction; inactive means score below 0.9.

Tests used:
[1] = target: human Peroxisome Proliferator-activated Receptor alpha (PPARa), PPARA (gene 5465) (UniProt Q07869); experiment: ATG_PPARa_TRANS: Attagene TRANS-FACTORIAL HepG2 Assay for human Peroxisome Proliferator-activated Receptor alpha (PPARa) (AID 2283001)
Procedure, shortened: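 Transient HepG2 transfection, GAL4-UAS reporters, NR-Gal4 chimeras; 24 h compound exposure. Readout: reporter transcripts by RT-PCR, 6-FAM primer extension, HpaI digest, capillary electrophoresis. Positive direction vs DMSO baseline.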

[2] = target: Peroxisome proliferator-activated receptor gamma (Homo sapiens) (UniProt P37231); experiment: ATG_PPARg_TRANS: Attagene TRANS-FACTORIAL HepG2 Assay for human Peroxisome Proliferator-activated Receptor-gamma (PPARg) (AID 2283007)
Procedure, shortened: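 Endpoint reflects upward reporter mRNA change versus DMSO controls. Setup: transiently transfected HepG2, GAL4-UAS reporters driven by chimeric NR-Gal4, 24 h incubation, RT-PCR with capillary electrophoresis read-out.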

[3] = target: human RAR-related Orphan Receptor gamma (RORg), RORC (gene 6097) (UniProt P51449); experiment: ATG_RORg_TRANS: Attagene TRANS-FACTORIAL HepG2 Assay for human RAR-related Orphan Receptor gamma (RORg) (AID 2283011)
Procedure, shortened: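 Chimeric RORg-Gal4 transactivation in transfected HepG2; 24 h exposure; RT-PCR/capillary electrophoresis readout of reporter mRNA, DMSO baseline.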

[4] = target: Retinoic acid receptor RXR-alpha (Homo sapiens) (UniProt P19793); experiment: ATG_RXRa_TRANS: Attagene TRANS-FACTORIAL HepG2 Assay for human Retinoid X Receptor alpha (RXRa) (AID 2283012)
Procedure, shortened: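 Chimeric NR-GAL4 trans-activation in HepG2, 24 h treatment; reporter transcripts quantified by fluorescence on capillary electrophoresis, analysed for upward change from DMSO.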

[5] = target: human Thyroid Receptor alpha (THRa1), THRA (gene 7067) (UniProt P10827); experiment: ATG_THRa1_TRANS: Attagene TRANS-FACTORIAL HepG2 Assay for human Thyroid Receptor alpha (THRa1) (AID 2283014)
Procedure, shortened: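 Measured here is mRNA from a GAL4-UAS reporter in transfected HepG2 cells carrying a Gal4-fused receptor, 24 h post-dose. DMSO served as negative control and baseline.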

[6] = target: human Retinoid X Receptor beta (RXRb), RXRB (gene 6257) (UniProt P28702); experiment: ATG_RXRb_TRANS: Attagene TRANS-FACTORIAL HepG2 Assay for human Retinoid X Receptor beta (RXRb) (AID 2283013)
Procedure, shortened: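 After a 24 h incubation with test chemical, transfected HepG2 cells carrying NR-Gal4 fusions and GAL4-UAS reporter transcription units yield RNA whose reporter cDNA is FAM-labelled, HpaI-cut and sized by capillary electrophoresis; increases over DMSO are scored.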

[7] = target: human Peroxisome Proliferator-activated Receptor delta (PPARd), PPARD (gene 5467) (UniProt Q03181); experiment: ATG_PPARd_TRANS: Attagene TRANS-FACTORIAL HepG2 Assay for human Peroxisome Proliferator-activated Receptor delta (PPARd) (AID 2283002)
Procedure, shortened: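 HepG2 cells transiently transfected with GAL4-UAS multiplexed reporter units driven by exogenous chimeric NR-GAL4 proteins; 24 h compound exposure. Reporter mRNA measured by RT-PCR, 6-FAM primer extension, HpaI digestion and capillary electrophoresis; gain of signal fitted relative to DMSO.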

[8] = read-out: Intercellular Adhesion Molecule 1 (ICAM1), ICAM1 (gene 3383); experiment: BSK_3C_ICAM1: BioMAP Diversity Plus: 3C Assay for Intercellular Adhesion Molecule 1 (ICAM1) Biomarker Activity (AID 2283003; active means hit-call score of the fitted dose curve at least 0.9, where 1 is the maximum; inactive means score below 0.9); conditions: primary human endothelial cells (HUVEC); actives raise or lower the signal
Procedure, shortened: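 Using DMSO as baseline, bidirectional curve fitting was applied to ICAM-1 ELISA signals from HUVEC in the 3C system, measured 24 h after compound addition.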

[9] = BSK_3C_Proliferation: Cell Proliferation Assessment in the BioMAP Diversity Plus: 3C Assay (AID 2283006; active means hit-call score of the fitted dose curve at least 0.9, where 1 is the maximum; inactive means score below 0.9); conditions: primary human endothelial cells (HUVEC)
Procedure, shortened: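 Measured here: sulforhodamine B (0.1%) staining of TCA-fixed sub-confluent umbilical vein endothelial cultures 48 h post-dosing, absorbance 560 nm. DMSO served as negative control and baseline; both signal gain and loss were modelled.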

[10] = target: Nuclear receptor subfamily 1 group I member 2 (Homo sapiens) (UniProt O75469); experiment: ATG_PXR_TRANS: Attagene TRANS-FACTORIAL HepG2 Assay for human Pregnane X Receptor (PXR) (AID 2283008)
Procedure, shortened: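 HepG2 transfected (FuGene 6) with GAL4-UAS reporter units + PXR-Gal4 chimera; dosed 24 h. Total RNA → oligo(dT) RT → PCR → 6-FAM primer extension → HpaI cut → CE. Gain-of-signal vs DMSO.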

[11] = target: human RAR-related Orphan Receptor beta (RORb), RORB (gene 6096) (UniProt Q92753); experiment: ATG_RORb_TRANS: Attagene TRANS-FACTORIAL HepG2 Assay for human RAR-related Orphan Receptor beta (RORb) (AID 2283010)
Procedure, shortened: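 Multiplexed transcription-factor reporter assay: HepG2 cells transiently carrying NR-Gal4/GAL4-UAS constructs, 24 h treatment, mRNA quantified by RT-PCR plus capillary electrophoresis fluorescence; activity scored as induction over DMSO.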

[12] = read-out: E-selectin (Homo sapiens) (UniProt P16581); experiment: BSK_3C_Eselectin: BioMAP Diversity Plus: 3C Assay for Eselectin Biomarker Activity (AID 2283015; active means hit-call score of the fitted dose curve at least 0.9, where 1 is the maximum; inactive means score below 0.9;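 further: cell surface E-selectin protein quantified by ELISA 24 h after dosing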); conditions: primary human endothelial cells (HUVEC); actives raise or lower the signal
Procedure, shortened: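 Endpoint derived by bidirectional fitting against DMSO vehicle; signal is ELISA-detected E-selectin from primary HUVEC at 24 h post-dosing, with parallel SRB staining (0.1% SRB, 560 nm) flagging cytotoxicity.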

[13] = read-out: Interleukin-1 alpha (IL1a), IL1A (gene 3552); experiment: BSK_BE3C_IL1a: BioMAP Diversity Plus: BE3C Assay for Interleukin-1 alpha (IL1a) Biomarker Activity (AID 2283016; active means hit-call score of the fitted dose curve at least 0.9, where 1 is the maximum; inactive means score below 0.9); conditions: primary human bronchial epithelial cells; actives raise or lower the signal
Procedure, shortened: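 Measured in human lung primary bronchial epithelial cells: IL-1a by ELISA at 24 h after dosing, with bidirectional fitting against DMSO.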

[14] = read-out: Monocyte Chemoattractant Protein-1 (MCP1), CCL2 (gene 6347); experiment: BSK_3C_MCP1: BioMAP Diversity Plus: 3C Assay for Monocyte Chemoattractant Protein-1 (MCP1) Biomarker Activity (AID 2283017; active means hit-call score of the fitted dose curve at least 0.9, where 1 is the maximum; inactive means score below 0.9); conditions: primary human endothelial cells (HUVEC); actives raise or lower the signal
Procedure, shortened: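 Using human vascular primary endothelium, researchers measured MCP-1 by ELISA 24 h after treatment, with DMSO serving as negative control for bidirectional fitting.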

[15] = read-out: Monocyte Chemoattractant Protein-1 (MCP1), CCL2 (gene 6347); experiment: BSK_4H_MCP1: BioMAP Diversity Plus: 4H Assay for Monocyte Chemoattractant Protein-1 (MCP1) Biomarker Activity (AID 2283018; active means hit-call score of the fitted dose curve at least 0.9, where 1 is the maximum; inactive means score below 0.9); conditions: primary human endothelial cells (HUVEC); actives raise or lower the signal
Procedure, shortened: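 Primary human umbilical vein endothelium is exposed to chemical for 24 h before MCP-1 is assayed by ELISA. Concentration-response fitted bidirectionally relative to DMSO.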

[16] = read-out: Human Leukocyte Antigen - DR isotype (HLADR), HLA-DRA (gene 3122); experiment: BSK_3C_HLADR: BioMAP Diversity Plus: 3C Assay for Human Leukocyte Antigen - DR isotype (HLADR) Biomarker Activity (AID 2283019; active means hit-call score of the fitted dose curve at least 0.9, where 1 is the maximum; inactive means score below 0.9;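 further: ELISA of cell-surface HLA-DR on HUVEC 24 h after dosing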); conditions: primary human endothelial cells (HUVEC); actives raise or lower the signal
Procedure, shortened: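 Compound added to primary HUVEC cultures, 24 h incubation, then HLA-DR determined by ELISA; endpoint derived by bidirectional fitting relative to DMSO negative control.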

[17] = read-out: Interleukin-8 (IL8), CXCL8 (gene 3576); experiment: BSK_3C_IL8: BioMAP Diversity Plus: 3C Assay for Interleukin-8 (IL8) Biomarker Activity (AID 2283020; active means hit-call score of the fitted dose curve at least 0.9, where 1 is the maximum; inactive means score below 0.9); conditions: primary human endothelial cells (HUVEC); actives raise or lower the signal
Procedure, shortened: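 Using DMSO-treated wells as the baseline, bidirectional curve fitting was applied to ELISA-measured IL-8 from human umbilical vein endothelial cultures sampled 24 h after compound addition.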

[18] = target: human Retinoic Acid Receptor beta (RARb), RARB (gene 5915) (UniProt P10826); experiment: ATG_RARb_TRANS: Attagene TRANS-FACTORIAL HepG2 Assay for human Retinoic Acid Receptor beta (AID 2283004)
Procedure, shortened: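 Fluorescent capillary-electrophoresis detection of GAL4-UAS reporter mRNA defines the endpoint, with induction over DMSO-treated wells scored as activity. Transiently transfected human hepatoma HepG2 cells expressing exogenous NR–Gal4 proteins are exposed to test chemicals for 24 h.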

[19] = target: Retinoic acid receptor alpha (Homo sapiens) (UniProt P10276); experiment: ATG_RARa_TRANS: Attagene TRANS-FACTORIAL HepG2 Assay for human Retinoic Acid Receptor alpha (RARa) (AID 2283005)
Procedure, shortened: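 HepG2 transiently transfected with multiplex GAL4-UAS reporter units including a human RARa–GAL4 chimera; 24 h compound exposure. Reporter mRNA quantified by RT-PCR, 6-FAM labeling and capillary electrophoresis; gain of signal versus DMSO.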

[20] = target: human Retinoic Acid Receptor gamma (RARg), RARG (gene 5916) (UniProt P13631); experiment: ATG_RARg_TRANS: Attagene TRANS-FACTORIAL HepG2 Assay for human Retinoic Acid Receptor gamma (RARg) (AID 2283009)
Procedure, shortened: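 Gain-of-signal relative to DMSO is reported from fluorescent capillary electrophoresis of RT-PCR reporter products. These came from HepG2 cells expressing transfected RARg-GAL4 chimeras with UAS reporters, harvested 24 h after dosing.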

Measured: AC50

Peroxisome proliferator-activated receptor gamma (Homo sapiens), sequence (P37231 whole entry, looked up, the tested form may be a part): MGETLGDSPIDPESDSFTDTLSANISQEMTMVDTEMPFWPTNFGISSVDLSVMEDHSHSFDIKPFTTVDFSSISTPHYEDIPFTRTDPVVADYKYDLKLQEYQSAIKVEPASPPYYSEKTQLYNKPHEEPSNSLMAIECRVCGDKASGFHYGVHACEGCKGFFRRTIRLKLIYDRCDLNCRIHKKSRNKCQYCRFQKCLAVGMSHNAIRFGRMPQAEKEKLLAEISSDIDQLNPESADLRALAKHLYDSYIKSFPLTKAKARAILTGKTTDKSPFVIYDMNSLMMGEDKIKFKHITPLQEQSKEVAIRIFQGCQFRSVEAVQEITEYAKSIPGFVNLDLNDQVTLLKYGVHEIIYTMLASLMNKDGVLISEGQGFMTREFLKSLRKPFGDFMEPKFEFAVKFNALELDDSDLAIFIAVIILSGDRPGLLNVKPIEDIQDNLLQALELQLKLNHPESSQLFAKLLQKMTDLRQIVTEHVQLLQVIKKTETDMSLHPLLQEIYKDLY
human RAR-related Orphan Receptor beta (RORb), RORB (gene 6096), sequence (Q92753 whole entry, looked up, the tested form may be a part): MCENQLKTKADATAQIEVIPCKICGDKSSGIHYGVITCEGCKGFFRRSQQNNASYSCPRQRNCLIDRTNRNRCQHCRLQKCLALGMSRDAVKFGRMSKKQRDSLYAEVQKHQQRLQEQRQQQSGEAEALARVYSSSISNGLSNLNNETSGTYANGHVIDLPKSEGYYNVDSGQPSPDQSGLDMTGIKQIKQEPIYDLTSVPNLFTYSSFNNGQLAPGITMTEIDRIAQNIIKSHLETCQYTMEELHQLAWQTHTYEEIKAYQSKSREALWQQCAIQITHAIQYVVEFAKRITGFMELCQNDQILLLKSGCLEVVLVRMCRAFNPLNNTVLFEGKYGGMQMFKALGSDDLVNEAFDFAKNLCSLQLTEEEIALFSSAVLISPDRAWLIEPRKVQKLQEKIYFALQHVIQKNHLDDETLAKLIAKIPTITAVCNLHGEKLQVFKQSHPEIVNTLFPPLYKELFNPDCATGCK
human Retinoic Acid Receptor beta (RARb), RARB (gene 5915), sequence (P10826 whole entry, looked up, the tested form may be a part): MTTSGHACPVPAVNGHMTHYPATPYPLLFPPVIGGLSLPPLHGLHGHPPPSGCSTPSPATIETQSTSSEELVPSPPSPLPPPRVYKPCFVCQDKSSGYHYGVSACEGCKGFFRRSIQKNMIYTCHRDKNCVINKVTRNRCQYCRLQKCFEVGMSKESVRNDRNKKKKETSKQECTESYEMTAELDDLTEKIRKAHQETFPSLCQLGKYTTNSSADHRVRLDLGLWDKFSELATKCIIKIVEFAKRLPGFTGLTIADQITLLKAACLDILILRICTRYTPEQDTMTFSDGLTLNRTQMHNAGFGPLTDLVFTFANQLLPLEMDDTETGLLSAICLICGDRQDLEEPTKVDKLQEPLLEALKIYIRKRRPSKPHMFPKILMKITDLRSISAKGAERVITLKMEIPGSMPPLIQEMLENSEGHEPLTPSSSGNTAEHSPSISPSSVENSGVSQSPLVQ
human Thyroid Receptor alpha (THRa1), THRA (gene 7067), sequence (P10827 whole entry, looked up, the tested form may be a part): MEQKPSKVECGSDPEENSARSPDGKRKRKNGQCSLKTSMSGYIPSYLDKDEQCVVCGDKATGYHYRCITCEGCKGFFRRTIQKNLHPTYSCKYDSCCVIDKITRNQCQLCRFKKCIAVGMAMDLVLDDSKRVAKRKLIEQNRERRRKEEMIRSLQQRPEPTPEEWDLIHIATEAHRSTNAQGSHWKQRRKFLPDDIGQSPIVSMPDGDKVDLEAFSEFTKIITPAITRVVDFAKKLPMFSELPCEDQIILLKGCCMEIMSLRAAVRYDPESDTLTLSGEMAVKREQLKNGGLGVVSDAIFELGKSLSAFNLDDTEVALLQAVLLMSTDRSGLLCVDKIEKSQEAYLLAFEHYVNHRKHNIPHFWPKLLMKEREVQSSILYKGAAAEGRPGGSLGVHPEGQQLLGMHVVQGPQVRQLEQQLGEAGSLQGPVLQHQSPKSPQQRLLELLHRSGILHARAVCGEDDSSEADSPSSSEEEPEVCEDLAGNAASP
human Peroxisome Proliferator-activated Receptor delta (PPARd), PPARD (gene 5467), sequence (Q03181 whole entry, looked up, the tested form may be a part): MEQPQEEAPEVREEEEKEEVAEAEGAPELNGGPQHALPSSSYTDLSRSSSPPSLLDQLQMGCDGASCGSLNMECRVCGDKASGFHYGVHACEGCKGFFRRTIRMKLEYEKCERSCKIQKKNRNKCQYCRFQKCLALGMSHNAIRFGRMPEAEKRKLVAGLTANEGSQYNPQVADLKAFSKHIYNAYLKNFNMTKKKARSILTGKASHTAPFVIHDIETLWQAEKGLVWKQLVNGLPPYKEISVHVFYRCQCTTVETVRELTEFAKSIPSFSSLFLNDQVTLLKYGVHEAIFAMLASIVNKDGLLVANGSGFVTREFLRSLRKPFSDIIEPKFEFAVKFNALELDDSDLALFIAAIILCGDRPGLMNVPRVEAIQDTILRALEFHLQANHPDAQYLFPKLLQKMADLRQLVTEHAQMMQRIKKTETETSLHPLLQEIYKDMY
Nuclear receptor subfamily 1 group I member 2 (Homo sapiens), sequence (O75469 whole entry, looked up, the tested form may be a part): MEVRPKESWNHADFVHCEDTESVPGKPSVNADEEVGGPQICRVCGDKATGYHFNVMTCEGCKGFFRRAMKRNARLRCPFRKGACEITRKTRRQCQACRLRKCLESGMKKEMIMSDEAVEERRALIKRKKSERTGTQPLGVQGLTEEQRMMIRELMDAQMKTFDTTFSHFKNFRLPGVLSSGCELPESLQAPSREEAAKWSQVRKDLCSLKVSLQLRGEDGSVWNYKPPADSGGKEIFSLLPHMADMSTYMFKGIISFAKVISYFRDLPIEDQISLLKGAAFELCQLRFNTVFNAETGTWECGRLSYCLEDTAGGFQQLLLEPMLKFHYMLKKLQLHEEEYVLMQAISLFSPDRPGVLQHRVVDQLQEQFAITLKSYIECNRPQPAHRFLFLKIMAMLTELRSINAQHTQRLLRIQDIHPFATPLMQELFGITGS
Retinoic acid receptor RXR-alpha (Homo sapiens), sequence (P19793 whole entry, looked up, the tested form may be a part): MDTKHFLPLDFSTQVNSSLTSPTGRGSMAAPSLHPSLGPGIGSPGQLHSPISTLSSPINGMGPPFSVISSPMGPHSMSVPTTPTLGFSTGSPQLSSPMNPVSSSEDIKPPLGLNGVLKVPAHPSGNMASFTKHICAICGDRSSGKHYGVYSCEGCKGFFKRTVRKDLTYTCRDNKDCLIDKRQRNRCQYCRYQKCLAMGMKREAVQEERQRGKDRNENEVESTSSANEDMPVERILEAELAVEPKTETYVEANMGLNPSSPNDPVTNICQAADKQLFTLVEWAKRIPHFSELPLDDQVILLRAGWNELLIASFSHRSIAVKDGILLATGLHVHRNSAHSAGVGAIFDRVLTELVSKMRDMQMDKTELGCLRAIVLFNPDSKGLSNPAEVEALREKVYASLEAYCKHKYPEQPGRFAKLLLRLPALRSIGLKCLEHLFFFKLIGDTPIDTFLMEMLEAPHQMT
human Retinoid X Receptor beta (RXRb), RXRB (gene 6257), sequence (P28702 whole entry, looked up, the tested form may be a part): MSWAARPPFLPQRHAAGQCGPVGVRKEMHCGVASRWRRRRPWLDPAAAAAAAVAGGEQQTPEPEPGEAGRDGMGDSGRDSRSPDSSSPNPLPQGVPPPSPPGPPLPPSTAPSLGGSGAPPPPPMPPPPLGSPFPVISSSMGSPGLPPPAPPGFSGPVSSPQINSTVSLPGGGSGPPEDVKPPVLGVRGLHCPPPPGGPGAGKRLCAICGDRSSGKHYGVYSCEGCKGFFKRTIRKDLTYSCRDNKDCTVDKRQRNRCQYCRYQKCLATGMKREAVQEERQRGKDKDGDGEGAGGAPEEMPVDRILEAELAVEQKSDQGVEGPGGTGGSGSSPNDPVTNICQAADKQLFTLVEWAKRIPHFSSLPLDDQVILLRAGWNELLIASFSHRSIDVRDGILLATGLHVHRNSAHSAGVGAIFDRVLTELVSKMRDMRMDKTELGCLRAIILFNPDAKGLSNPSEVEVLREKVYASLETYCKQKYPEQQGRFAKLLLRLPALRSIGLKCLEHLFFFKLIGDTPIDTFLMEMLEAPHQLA
human RAR-related Orphan Receptor gamma (RORg), RORC (gene 6097), sequence (P51449 whole entry, looked up, the tested form may be a part): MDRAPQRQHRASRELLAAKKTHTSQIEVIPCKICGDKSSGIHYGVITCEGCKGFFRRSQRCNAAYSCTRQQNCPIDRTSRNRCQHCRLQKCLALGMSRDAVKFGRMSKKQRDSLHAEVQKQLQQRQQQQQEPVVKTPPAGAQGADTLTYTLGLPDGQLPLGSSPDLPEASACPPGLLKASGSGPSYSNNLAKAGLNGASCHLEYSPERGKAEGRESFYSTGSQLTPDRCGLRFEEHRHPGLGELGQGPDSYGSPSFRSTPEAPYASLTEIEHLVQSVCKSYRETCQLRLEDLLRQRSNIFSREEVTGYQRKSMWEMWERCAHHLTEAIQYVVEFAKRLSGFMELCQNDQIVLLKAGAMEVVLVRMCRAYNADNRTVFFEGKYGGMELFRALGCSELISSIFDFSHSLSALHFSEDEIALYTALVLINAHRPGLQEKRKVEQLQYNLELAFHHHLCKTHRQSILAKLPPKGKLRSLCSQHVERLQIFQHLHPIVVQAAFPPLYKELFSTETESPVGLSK
E-selectin (Homo sapiens), sequence (P16581 whole entry, looked up): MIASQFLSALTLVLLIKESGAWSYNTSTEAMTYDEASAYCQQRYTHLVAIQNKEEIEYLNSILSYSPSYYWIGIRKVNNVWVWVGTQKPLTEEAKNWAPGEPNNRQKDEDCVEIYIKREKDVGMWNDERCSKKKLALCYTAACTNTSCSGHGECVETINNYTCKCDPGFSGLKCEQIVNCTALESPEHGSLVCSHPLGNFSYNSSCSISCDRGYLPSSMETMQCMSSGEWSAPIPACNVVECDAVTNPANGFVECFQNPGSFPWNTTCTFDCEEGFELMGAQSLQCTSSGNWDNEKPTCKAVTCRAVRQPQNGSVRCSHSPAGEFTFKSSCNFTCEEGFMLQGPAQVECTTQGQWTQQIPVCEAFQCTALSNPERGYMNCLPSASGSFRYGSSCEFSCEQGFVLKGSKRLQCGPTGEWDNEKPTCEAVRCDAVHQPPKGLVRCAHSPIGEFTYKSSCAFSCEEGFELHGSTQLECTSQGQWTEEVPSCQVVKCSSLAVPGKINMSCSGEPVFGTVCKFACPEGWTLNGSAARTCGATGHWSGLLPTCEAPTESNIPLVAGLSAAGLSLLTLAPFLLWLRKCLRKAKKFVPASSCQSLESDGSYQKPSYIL

Cc1cccc(C)c1C
inactive: [1] | [2] | [3] | [4] | [5]

CC1CCC2CC1C2(C)C (stereo not drawn)
inactive: [1] | [3] | [6]

CC(=O)OCCC(C)CC(C)(C)C (stereo not drawn)
inactive: [7] | [8] | [9] | [10] | [11] | [6] | [5] | [12] | [13] | [14] | [15] | [16] | [17]

C[Si](O[Si](C)(C)C)O[Si](C)(C)C
active: [6] 61.7 µM
inactive: [7] | [2] | [10] | [4]

CSc1nc(NC2CC2)nc(NC(C)(C)C)n1
active: [2] 31.9 µM | [10] 1.05 µM | [6] 22.7 µM
inactive: [7] | [5]

CCCOCC(C)O (stereo not drawn)
inactive: [7] | [2] | [10] | [11] | [6] | [5]

Cc1ccc(C=O)s1
active: [2] 32.8 µM
inactive: [7] | [10] | [11] | [4] | [5]

C[C@]12CC[C@H]3[C@@H](CCC4=CC(=O)CC[C@@]43C)[C@@H]1CC[C@@H]2C(=O)CO
active: [10] 2.12 µM
inactive: [7] | [2] | [4] | [5]

CC(C)C(C)(C)C(C)(C)C(C)(C)S
active: [2] 100 µM | [10] 4.47 µM
inactive: [7] | [3] | [6]

OCCOc1cccc(OCCO)c1
inactive: [7] | [18] | [2] | [10] | [3] | [5]

CCN(CC)c1ccc2c(-c3ccccc3C(=O)O)c3ccc(=[N+](CC)CC)cc-3oc2c1
active: [2] 30.4 µM | [10] 0.335 µM
inactive: [7] | [4]

CO[Si](C)(OC)c1ccccc1
inactive: [7] | [2] | [11]
active: [10] 2.73 µM

Cc1ccc2ccccc2n1
inactive: [7] | [18] | [19] | [10] | [20] | [11] | [3] | [4] | [5]

Fc1c(F)c(F)c(Br)c(F)c1F
inactive: [7] | [18] | [19] | [2] | [10] | [4] | [6]

ClCCCl
inactive: [7] | [2] | [10] | [3] | [6]
